Compound activity (PubChem)
TLR4-MyD88 BLA: TLR4-MyD88 interaction inhibition in cells; AID 861; O00206+Q99836; 0.18% of 200,000 active; inhibition, % at 8.4 µM; HeLa CL3-4 TLR4/MyD88 BLA complementation, FRET ratio; in the data active = inhibition above about 25%;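 note: 0% = vehicle and 100% = reference inhibitor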
GRK2 inh: inhibitors of human GRK2 displacing RNA aptamer. P25098. bead flow cytometry, FAM-aptamer displacement from GRK2. inhibition of aptamer binding, % at 10 µM. 0.59% of 330,000 active. AID 488847;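 active = inhibition of aptamer binding above 40%, roughly 3 SD of noise, on plates passing a quality check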;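 note: median bead fluorescence of bound FAM aptamer so fluorescent compounds give negative values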
Target sequence (P25098 whole entry, looked up): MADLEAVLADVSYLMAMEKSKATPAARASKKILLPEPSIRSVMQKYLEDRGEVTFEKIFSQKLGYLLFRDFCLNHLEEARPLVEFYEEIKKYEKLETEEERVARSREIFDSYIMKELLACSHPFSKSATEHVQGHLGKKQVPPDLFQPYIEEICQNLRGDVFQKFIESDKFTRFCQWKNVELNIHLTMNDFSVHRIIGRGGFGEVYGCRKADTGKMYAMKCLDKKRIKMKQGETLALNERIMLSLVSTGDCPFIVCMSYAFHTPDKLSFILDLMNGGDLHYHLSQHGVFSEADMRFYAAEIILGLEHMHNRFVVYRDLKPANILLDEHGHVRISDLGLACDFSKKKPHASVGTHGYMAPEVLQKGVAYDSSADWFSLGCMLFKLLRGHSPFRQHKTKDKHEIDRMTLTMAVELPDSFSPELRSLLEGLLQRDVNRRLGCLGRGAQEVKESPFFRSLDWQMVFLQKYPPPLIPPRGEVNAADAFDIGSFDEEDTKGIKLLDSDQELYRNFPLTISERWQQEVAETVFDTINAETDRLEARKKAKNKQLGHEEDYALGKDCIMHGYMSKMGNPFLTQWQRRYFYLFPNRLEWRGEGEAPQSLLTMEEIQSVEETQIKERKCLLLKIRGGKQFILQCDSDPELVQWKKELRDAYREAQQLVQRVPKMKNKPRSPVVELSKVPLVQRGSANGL
TMEM16A inh: inhibitors of mouse TMEM16A calcium-activated chloride channel | Q8BHY3 | HEK293 TMEM16A/YFP iodide influx fluorescence, ionomycin | normalized B-score (activity score, 25-100; higher = stronger inhibition) at 10 µM | 1.2% of 310,000 active | AID 588511;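 active = ratio plate-corrected score three or more library SD toward inhibition, starting fluorescence score within five deviations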;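 note: score derived from kinetic fluorescence span divided by baseline fluorescence per well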
NOD2 RIPK2 PPI: blocks binding of human NOD2 to RIPK2; O43353; CHO BLA complementation NOD2-RIPK2, CCF4 ratio; inhibition, % at 4.98 µM; 0.38% of 360,000 active; AID 624267; in the data active = inhibition above about 21%;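 note: 0% = vehicle only and 100% = reference blocker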
TMEM16A act: activates or potentiates the mouse TMEM16A chloride channel. Q8BHY3. HEK293 TMEM16A/YFP-H148Q/I152L, iodide quench fluorescence; active compounds read low. B-score at 10 µM. 0.3% of 340,000 active;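 active = fluorescence-ratio B-score plate-corrected deviation score at least 3 library SD below zero, with starting fluorescence score within 5 deviations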;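 note: channel opened by trigger with iodide after compound preincubation; score built on the fluorescence ratio of max minus min over baseline; more negative score means more quench and so TMEM16A activation or potentiation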
TLR9-MyD88 block: inhibitors of human TLR9-MyD88 binding. inhibition, % at 4.98 µM. CHO BLA complementation TLR9-MyD88, CCF4 FRET ratio. Q9NR96+Q99836. 0.21% of 340,000 active;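 active = inhibition above the mean over all tested compounds plus 3 SD, cut at about 21% in these data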;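 note: 0% = DMSO only wells and 100% = clavulanate BLA inhibitor control wells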
Numbers without * were called inactive; i = inactive; x = no result shown; ! = not active in a repeat. Most compounds without a hit are left out; they make up all but 2.2% or so of the library.

SMILES	TLR4-MyD88 BLA	GRK2 inh	TMEM16A inh	NOD2 RIPK2 PPI	TMEM16A act	TLR9-MyD88 block
CCc1cc2c3c(c1)/C(=C1/SC(N)=NC1=O)C(=O)N3C(C)(C)C=C2C	0.0	0.0	100*	-10.4	i	0.5
CC1CCC(C(C)C)C(OC(=O)Cn2c(-c3ccc(F)cc3)[n+](C)c3ccccc32)C1 (stereo unspecified)	0.4	0.0	100*	4.6	i	-17.0
O=C(CN1C(=O)NC2(CCc3ccccc32)C1=O)Nc1ccc(Br)cc1F (stereo unspecified)	x	3.0	x	-4.6	i	3.5
COc1ccc(C(=O)C2CCCN(Cc3cnc(N4CCOCC4)s3)C2)c(OC)c1 (stereo unspecified)	-7.8	2.0	i	-19.5	i	-4.5
COC(=O)C1=C(C)NC2=C(C(=O)c3ccccc32)C1c1cccc(OC)c1 (stereo unspecified)	x	0.0	i	4.2	i	-6.8
FC(F)Oc1ccccc1NC(=S)Nc1cccnc1	0.9	0.0	i	-0.5	i	-9.2
CCCn1nc(NS(=O)(=O)c2cccc3nonc23)c2cc3cccc(C)c3nc21	x	0.0	100*	-1.3	i	-10.1
C[C@H](CO)N1C[C@H](C)[C@@H](CN(C)S(=O)(=O)c2ccc(F)cc2)Oc2c(NS(=O)(=O)c3ccc(F)cc3)cccc2C1=O	x	0.0	x	-0.2	x	-9.3
CCOC(=O)c1sc(NC(=O)CSc2n[nH]c(-c3ccccc3)n2)c(C#N)c1C	-0.5	3.0	100*	-0.5	i	10.8
CC(C)(C)NC(=O)C1C(c2ccccc2)=Nc2ccccc2N1C(=O)c1ccc(C(F)(F)F)cc1 (stereo unspecified)	x	x	x	-15.5	x	x
Cc1ccsc1/C=N/NC(=O)c1cc(-c2ccncc2)nc2ccccc12	5.1	5.0	i	7.6	-4.97*	-7.9
CC1=C(C#N)C(=O)N(C2CCS(=O)(=O)C2)C(=O)/C1=C\c1ccco1 (stereo unspecified)	x	100.0*	i	x	x	x
CCCC(=O)Oc1c(S(=O)(=O)c2ccc(C)cc2)c(C)nn1C(C)(C)C	-9.9	2.0	i	-1.4	i	10.4
COc1cccc(N2CCN(c3ncnc4c3[nH]c3ccccc34)CC2C)c1 (stereo unspecified)	11.7	3.0	100*	x	x	x
CCOC(=O)c1sc(NC(=O)c2ccc(Cl)s2)cc1C	-6.5	3.0	i	-5.3	-15.2*	3.1
C[C@H](NC(=O)C[C@@H]1C=C[C@@H](NC(=O)CN2CCOCC2)[C@@H](CO)O1)c1ccccc1	x	x	x	-1.7	x	x
COc1cccc(NC(=O)CSc2nnc(-c3ccoc3C)n2C)c1	x	3.0	i	8.6	i	-2.4
CCN1CCN(S(=O)(=O)c2ccc(OC)c(NC(=O)c3ccccc3)c2)CC1	x	1.0	i	0.2	i	-10.4
CCN(CC)C(=O)[C@H]1C[C@H](CC(=O)NC(C)(C)C)C(=O)N2CCc3c([nH]c4cc(CCC(=O)N(C)C)ccc34)[C@]12C	x	50.0*	x	4.4	x	-6.4
CCOC(=O)/C=C/C(=O)OCC(=O)NCc1ccccc1	2.7	3.0	i	-1.1	i	0.4
Cc1ccc(SCCc2ccc(C)nc2)cc1	-13.3	2.0	i	0.6	i	-6.2
O=C(c1ccc(S(=O)(=O)N2CCCCC2)cc1)N1CCN(c2ccccc2F)CC1	-2.1	2.0	i	-2.6	i	-8.6
Cc1ccc([C@H]2C(C#N)=C(N)Oc3cc(C)oc(=O)c32)o1	-10.6	0.0	i	-0.4	-4.62*	-0.5
N#CC(C#N)=NNc1ccc(S(=O)(=O)N2CCCCC2)cc1	14.3	0.0	100*	3.0	i	-6.3
O=C(O)c1cc(-c2ccc(-c3c(-c4ccc5c(c4)OCO5)noc3-c3ccsc3)cc2)nc2ccccc12	x	1.0	100*	-17.3	i	-11.6
SMILES	TLR4-MyD88 BLA	GRK2 inh	TMEM16A inh	NOD2 RIPK2 PPI	TMEM16A act	TLR9-MyD88 block
Cn1nc(-c2ccccc2)cc1NC(=O)[C@@H]1O[C@H](CO)[C@H](O)[C@H](O)[C@H]1O	x	x	x	-14.1	x	x
CC1=CC(C)(C)N(S(=O)(=O)c2ccc(F)cc2)c2ccc(C)cc21	-5.5	2.0	i	-6.1	i	-4.2
Cc1ccccc1C(=O)NNC(=O)CCC(=O)Nc1cccc(Cl)c1C	1.0	0.0	i	-4.0	i	4.1
CC(C)(C)n1nnnc1C(c1ccccn1)N(Cc1ccccc1)Cc1ccc(Cl)cc1 (stereo unspecified)	3.6	2.0	i	5.1	-5.06*	-10.3
Nc1c(/C=C2/C=CC(=O)C(O)=C2)c(=O)nc2sc(CC(=O)N3CCCCC3)nn12	x	41.0*	i	-2.4	-5.45*	-8.2
CCCCNc1c(-c2ccc(SC3CCCCC3)c(OC)c2)nc2ccc(C)cn12	x	1.0	x	11.7	i	-4.9
CCNC(=O)c1ccc2c(c1)C1C3CCC(C3)C1C(c1ccccc1)N2 (stereo unspecified)	0.8	0.0	i	7.5	-6.68*	-4.6
COc1cccc(NC(=O)c2cccc(N3C(=O)C4C5C=CC(C5)C4C3=O)c2)c1 (stereo unspecified)	x	1.0	25*	1.0	i	-0.6
CCC(C)Sc1cc(-c2nc3ccc(C)cn3c2NCc2ccccc2)ccc1OC (stereo unspecified)	x	2.0	i	27.2*!	i	-3.1
C/C(=N\n1cnnc1)c1ccccc1	7.4	3.0	i	-1.0	i	3.9
C/C(=C\C(=O)OCC(=O)NCc1ccccc1)C(=O)OCC(=O)NCc1ccccc1	-4.0	80.0*	i	-7.2	i	-13.8
COc1ccc(-c2csc(NC(=O)c3cccs3)c2C(=O)O)cc1OC	-4.2	0.0	i	-16.4	-40.8*	-9.5
O=C(C(=O)N1CCN(c2ccc(F)cc2)CC1)c1cn(CC(=O)N2CCOCC2)c2ccccc12	x	2.0	i	9.8	i	-3.4
Cc1nc2ccc(S(=O)(=O)CCC(=O)NCCc3ccccc3)cc2s1	x	x	x	2.6	x	x
CCc1nn2cc(C(=O)c3cc(Cl)ccc3O)cnc2c1-c1ccc(F)cc1	1.7	0.0	100*	7.7	i	-8.9
CCCc1nnc(NC(=O)c2nc(S(=O)(=O)Cc3cccc(C)c3)ncc2Cl)s1	x	2.0	i	19.6	i	1.0
O=C(CSc1nnc(Nc2ccccc2F)s1)NCc1ccco1	-18.2	x	x	-6.6	i	0.5
COC(=O)c1ccc(C)c(NC(=O)CSc2sc3c(O)cc(=O)[nH]c3c2C#N)c1	x	14.0	i	1.5	i	-0.5
CC(C)CCNC(=S)Nc1ccc([N+](=O)[O-])cc1	14.6	0.0	100*	-9.9	i	-1.8
N#CC(C#N)=C(Nc1ccc(F)cc1)SCc1cccc(Br)c1	-5.6	0.0	100*	11.3	i	-8.9
Cc1nn(C(C)C(=O)Nc2sc3c(c2C#N)CCCC3)c(C)c1[N+](=O)[O-] (stereo unspecified)	-3.3	1.0	100*	0.3	i	-0.5
CC(=O)c1c(C)[nH]c(C(=O)Nc2c(C)n(C)n(-c3ccccc3)c2=O)c1C	-1.3	0.0	100*	-1.1	i	1.6
CO[C@@H]1CN(C)C(=O)c2ccc(NS(=O)(=O)c3c(C)noc3C)cc2OC[C@@H](C)NC[C@@H]1C	x	x	x	-2.0	x	x
